Here are results for 31 compounds from PubChem BioAssay (NCATS).

Several values for one entry are separate records, joined by “and”; a condition that tells them apart may be missing. Equal entries are not always repeated. Inconclusive results are not listed. A number with no mark means an inactive call. Activity calls are given as the source filed them. Unless noted, calls come from the whole dose curve; as a rule, active = well fitted curve in the direction sought with a large enough effect; inconclusive = small, poorly fitted or top-dose-only effect, or another doubt; inactive = no such curve, though single readings can be large; an effect the other way counts as inactive or inconclusive.

The target in test [1] is Cytochrome P450 2D6 (Homo sapiens) (UniProt P10635). The test can be described thus: qHTS Assay for Inhibitors and Substrates of Cytochrome P450 2D6 (AID 891). An outline of the steps: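 Human CYP2D6 (5 nM) with 30 uM Luciferin-ME EGE (at Km) in 100 mM KPO4, compound preincubated 10 min, then NADPH regeneration system for 60 min at room temperature. Luciferin read by luminescence; normalized to 1.43 uM quinidine.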

Test [2] deals with Ubiquitin carboxyl-terminal hydrolase 1 (Homo sapiens) (UniProt O94782). Description: Inhibitors of USP1/UAF1: Pilot qHTS (AID 504865). An outline of the steps:
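Deubiquitinase activity followed as kinetic rhodamine fluorescence release from 150 nM Ub-Rho. 1 nM USP1/UAF1 with compound, after 15 min room-temperature preincubation, in HEPES pH 7.8 buffer containing TCEP, EDTA, BSA and Tween-20.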
A general note: qHTS replaces the single test concentration by a dilution series.

The target of test [3] is Cytochrome P450 1A2 (Homo sapiens) (UniProt P05177). The test can be described thus: p450-cyp1a2 (AID 410; calls by dose curve). An outline of the steps:
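Inhibition was calculated relative to 57 uM furafylline (full inhibition). The reaction used human CYP1A2 at 20nM with Luciferin-ME at its Km, 100uM, driven by an NADPH-regenerating system for 60 min at room temperature.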

Test [4] in a line: NFAT Signaling Pathway (AID 444; active = well fitted curve in either direction with a large enough effect, not every such curve was filed as active). The settings on record: Jurkat NFAT-bla M1, carbachol, beta-lactamase ratio, 5 h; at 38 µM (top of the series). An outline of the steps: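 Read-out: CCF4 FRET ratio (460 nm/530 nm) after 1 h RT dye loading, used for %activity and AC50 from titration series. Cells: Jurkat NFAT-β-lactamase/M1 line, treated with compound plus 1 uM carbachol for 5 h, 37 °C.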

The target in test [5] is Cytochrome P450 3A4 (Homo sapiens) (UniProt P08684). The test can be described thus: qHTS Assay for Inhibitors and Substrates of Cytochrome P450 3A4 (AID 884). The procedure, abridged: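 20 nM human CYP3A4 with 25 uM Luciferin-PPXE (at KM) in 200 mM KPO4, preincubated 10 min with compound; NADPH regeneration started a 60 min RT reaction. Luciferin detected by luminescence, normalized to 57 uM ketoconazole as full inhibition.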

Test [6] in a line: SDT Cancer Cell Toxicity qHTS against the NCATS CANVASS Library (AID 1347365). The procedure, abridged:
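Dispense 500 SDT cells per well; pin-transfer compounds; incubate 72 hr at 37C, 5% CO2, 95% RH; add CellTiterGlo and read luminescence.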

A short description of test [7]: G06 Cancer Cell Toxicity qHTS against the NCATS CANVASS Library (AID 1347368). The procedure, abridged: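 Cytotoxicity toward canine glioma G06 cells is scored from cellular ATP via luminescence after 72 hr compound exposure at 500 cells/well.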
Test [8] can be described thus: qHTS for Hypoxia signaling pathway (HIF-1) antagonists against the NCATS CANVASS Library (AID 1347374). The procedure, abridged:
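HRE-bla ME-180 cells (2,000/well, 0.5% dialyzed FBS) were pre-incubated 5 h, then given an 11-point compound series plus CoCl2 (60 uM solution as added) for 17 h at 37C. CCF4 β-lactamase read (ex 405, em 460/530 nm) after 2 h at RT.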

Test [9] is described as follows: qHTS for Hypoxia signaling pathway (HIF-1) agonists against the NCATS CANVASS Library (AID 1347375). An outline of the steps: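 Inducers of HIF-1 signaling were detected in ME-180 cells bearing an HRE-driven beta-lactamase reporter after 17 h compound exposure. Activity came from CCF4-AM FRET emission ratio (460/530 nm) in qHTS format.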
Test [10] in a line: qHTS for Inflammasome Signaling Inhibitors: IL-1-beta AlphaLISA screen against the NCATS CANVASS Library (AID 1347379). An outline of the steps:
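Human THP-1 cells were pretreated 1 hr at 37 °C with compounds (up to 57.5 uM final), then stimulated with LPS (250 ng/mL final) and ATP (1.25 mM final). Secreted IL-1B was read by AlphaLISA after 16 hr.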

Test [11] is described as follows: qHTS for Antimalaria activity screened against the NCATS CANVASS Library (AID 1347380). The procedure, abridged: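 Growth inhibition of asexual erythrocytic P. falciparum Dd2 was quantified by SYBR Green DNA staining. Cultures grew 72 h with compound (11-point series) in hypoxic gas at 37C; lysis and staining lasted 18 h.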
The nature of test [12]: qHTS for inhibitors of Wild type Zika virus screened against the NCATS CANVASS Library (AID 1347396). An outline of the steps:
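Vero 766 (African green monkey) cells, 1000 per well, attached overnight, then compounds were added in an 11-point series before wild-type Zika virus infection. After 72 h at 37C, cell viability was read as CellTiter Glo luminescence.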

The nature of test [13]: qHTS for inhibitors of Rabies Virus screened against the NCATS CANVASS Library (AID 1347402; calls by dose curve).
A short description of test [14]: qHTS for activators of Nrf2/ARE signaling pathway screened against the NCATS CANVASS Library (AID 1347391). The procedure, abridged:
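Cells carrying an ARE-driven beta-lactamase reporter (HepG2 background) are dosed for 16 h, then stained with CCF4. Cell viability in the same wells is measured by CellTiter-Glo luminescence.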

Test [15] is described as follows: qHTS for inhibitors of ER calcium dysfunction: SERCaMP assay screened against the NCATS CANVASS Library (AID 1347393). The procedure, abridged: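 Thapsigargin-induced ER calcium depletion drives GLuc-SERCaMP secretion from SH-SY5Y cells; compounds given 16 h beforehand were scored by lowered coelenterazine luminescence after 4 h challenge.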

Sequence of Ubiquitin carboxyl-terminal hydrolase 1 (Homo sapiens) (O94782 whole entry, looked up): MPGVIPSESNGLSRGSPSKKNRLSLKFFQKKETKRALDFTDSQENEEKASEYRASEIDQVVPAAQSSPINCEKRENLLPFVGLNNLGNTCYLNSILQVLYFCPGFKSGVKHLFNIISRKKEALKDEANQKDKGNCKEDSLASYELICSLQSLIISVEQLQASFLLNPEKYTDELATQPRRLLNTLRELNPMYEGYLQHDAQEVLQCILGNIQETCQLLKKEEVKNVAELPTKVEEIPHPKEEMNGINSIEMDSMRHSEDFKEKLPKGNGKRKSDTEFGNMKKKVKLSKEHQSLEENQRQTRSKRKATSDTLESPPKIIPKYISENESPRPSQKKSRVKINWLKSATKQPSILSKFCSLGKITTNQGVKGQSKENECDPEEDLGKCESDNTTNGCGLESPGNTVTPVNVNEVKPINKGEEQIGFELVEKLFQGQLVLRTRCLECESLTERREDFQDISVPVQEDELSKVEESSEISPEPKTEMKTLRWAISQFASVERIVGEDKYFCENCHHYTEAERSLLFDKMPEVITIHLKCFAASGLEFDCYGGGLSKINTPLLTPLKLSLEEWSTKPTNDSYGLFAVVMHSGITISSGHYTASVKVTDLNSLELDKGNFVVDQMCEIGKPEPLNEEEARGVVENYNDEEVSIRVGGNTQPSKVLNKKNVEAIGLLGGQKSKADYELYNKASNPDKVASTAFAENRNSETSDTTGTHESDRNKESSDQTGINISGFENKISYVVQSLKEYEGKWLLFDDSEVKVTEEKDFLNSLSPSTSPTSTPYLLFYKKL
Sequence of Cytochrome P450 3A4 (Homo sapiens) (P08684 whole entry, looked up): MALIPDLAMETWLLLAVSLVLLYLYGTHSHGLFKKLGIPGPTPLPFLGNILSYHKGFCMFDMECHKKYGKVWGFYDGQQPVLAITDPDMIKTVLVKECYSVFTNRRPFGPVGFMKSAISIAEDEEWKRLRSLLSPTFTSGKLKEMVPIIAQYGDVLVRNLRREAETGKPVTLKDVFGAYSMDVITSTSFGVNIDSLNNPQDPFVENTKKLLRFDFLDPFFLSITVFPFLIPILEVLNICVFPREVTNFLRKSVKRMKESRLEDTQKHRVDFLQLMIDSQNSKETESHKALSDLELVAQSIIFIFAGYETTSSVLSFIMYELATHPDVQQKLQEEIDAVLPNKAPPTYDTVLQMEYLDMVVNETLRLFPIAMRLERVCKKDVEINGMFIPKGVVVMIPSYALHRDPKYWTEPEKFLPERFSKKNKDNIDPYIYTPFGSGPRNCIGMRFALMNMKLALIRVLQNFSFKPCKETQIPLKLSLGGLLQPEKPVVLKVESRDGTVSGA
Sequence of Cytochrome P450 2D6 (Homo sapiens) (P10635 whole entry, looked up): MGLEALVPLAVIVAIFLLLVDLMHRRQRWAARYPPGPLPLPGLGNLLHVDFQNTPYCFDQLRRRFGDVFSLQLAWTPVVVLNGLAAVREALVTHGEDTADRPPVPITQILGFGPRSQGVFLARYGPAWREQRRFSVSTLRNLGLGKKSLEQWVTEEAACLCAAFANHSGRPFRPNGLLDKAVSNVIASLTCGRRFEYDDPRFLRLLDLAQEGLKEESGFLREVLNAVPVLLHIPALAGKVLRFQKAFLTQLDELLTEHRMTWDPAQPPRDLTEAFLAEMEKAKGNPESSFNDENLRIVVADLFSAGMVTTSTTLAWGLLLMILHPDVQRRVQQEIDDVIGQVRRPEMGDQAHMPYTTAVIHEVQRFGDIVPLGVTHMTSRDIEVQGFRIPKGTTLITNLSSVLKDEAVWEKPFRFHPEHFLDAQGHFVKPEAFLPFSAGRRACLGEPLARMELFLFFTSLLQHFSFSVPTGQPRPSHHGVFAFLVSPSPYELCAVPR
Sequence of Cytochrome P450 1A2 (Homo sapiens) (P05177 whole entry, looked up): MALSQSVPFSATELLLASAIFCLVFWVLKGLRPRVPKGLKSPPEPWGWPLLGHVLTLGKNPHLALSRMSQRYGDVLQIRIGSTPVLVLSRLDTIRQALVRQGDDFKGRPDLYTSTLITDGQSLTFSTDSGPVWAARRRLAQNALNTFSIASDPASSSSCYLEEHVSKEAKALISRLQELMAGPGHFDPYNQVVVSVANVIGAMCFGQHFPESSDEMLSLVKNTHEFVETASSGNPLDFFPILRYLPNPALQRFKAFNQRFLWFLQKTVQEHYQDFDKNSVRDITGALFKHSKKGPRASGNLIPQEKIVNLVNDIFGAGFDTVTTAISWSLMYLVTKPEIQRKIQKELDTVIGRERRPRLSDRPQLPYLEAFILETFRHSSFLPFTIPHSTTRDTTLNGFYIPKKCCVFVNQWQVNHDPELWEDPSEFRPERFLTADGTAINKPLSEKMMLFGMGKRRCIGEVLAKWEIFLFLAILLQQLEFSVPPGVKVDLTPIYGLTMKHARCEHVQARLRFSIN

Consider `CS(=O)(=O)Nc1ccc(Cc2noc(-c3ccc4[nH]cc(CCN)c4c3)n2)cc1`, for which, in test [1], the Potency is 126 nM (active). The Potency entry in [2] is “inactive”.

Turning to `NC[C@H](CP(=O)(O)O)c1ccc(Cl)cc1`, the Potency entry in test [3] and in [5] was “inactive” each time. Also, the activity change, negative = inhibition in [4] is 3.15%.

For `Clc1ccc(C2=CCC[C@H]3CC[C@@H]2N3)cn1`, the Potency in test [3] was 15.8 µM (active). For the same compound, the Potency result in test [2] was “inactive”.

Consider `CN1CCN(C(=O)O[C@@H]2c3nccnc3C(=O)N2c2ccc(Cl)cn2)CC1`, for which the activity change, negative = inhibition in test [4] is -27.2%. For the same compound, the Potency result in [1] was “inactive”.

Consider `C[C@@H]1O[C@@H](O[C@H]2C[C@@H](O)[C@]3(CO)[C@@H]4C(CC[C@]3(O)C2)[C@@]2(O)CC[C@H](C3=CC(=O)OC3)[C@@]2(C)C[C@H]4O)[C@H](O)[C@H](O)[C@H]1O` (some centres not stated), for which, in test [5], the Potency result is “inactive”.

As to `CCOC(OCC)P(=O)(O)CCCN`, in [2], the Potency entry is “inactive”.

Take `CN1[C@@H]2CC[C@H]1CC(O[C@@H](c1ccccc1)c1ccc(Cl)cc1)C2` (some centres not stated): in test [4], the activity change, negative = inhibition was -69.3% (active). The Potency in [1] was 1.26 µM (active) and 1.58 µM (active).

For `COC(=O)CN1CN(c2ccccc2)C2(CCN(Cc3ccc4ccccc4c3)CC2)C1=O`, in test [3], the Potency entry was “inactive”.

Regarding `CN(C(=O)Cc1ccccc1)[C@H](CN1CCCC1)c1ccccc1`, the Potency in test [1] is 3160 nM (active). In test [2], the Potency entry is “inactive”.

For `S=C=Nc1cccc(C2(N3CCCCC3)CCCCC2)c1`, the Potency entry in test [3] was “inactive”.

As to `Cn1cc(C(=O)C(=O)N[C@H]2CN3CCC2CC3)c2ccccc21`, in [1], the Potency is 63.1 nM (active).

As for `O=C1Nc2cc(Cl)c(Cl)cc2N2CCNC[C@H]12`, the Potency result in [2] is “inactive”.

Consider `CC1(C)N(O)C(c2ccc(C(=O)O)cc2)=[N+]([O-])C1(C)C`, for which the Potency in [3] was 31.6 µM (active).

For `COc1ccc(C23Oc4cc(OC)cc(OC)c4[C@](O)([C@H](c4ccccc4)C2C(=O)NCCCCNC(=O)c2ccccc2)[C@@H]3O)cc1` (some centres not stated), the Potency result in [6], in test [7], in test [8], in [9], in test [10] and in test [11] was “inactive” in each case. For the same compound, the Potency entry in [12] is “inactive”. Besides, the compound was called inactive in test [13].

Turning to `N[C@@H](Cn1ccc(=O)n(Cc2ccc(C(=O)O)cc2)c1=O)C(=O)O`, the Potency result in test [3] was “inactive”.

Take `CO[C@@H](/C=C/CC/C=C/C(=O)O)[C@@H](O)[C@H](C)/C=C(\C)[C@@H](O)[C@H](C)C(=O)CCCC1CC(=O)NC(=O)C1`: the Potency entry in test [6], in test [7], in [8], in test [9], in test [10] and in test [11] was “inactive” throughout. In addition, the Potency entry in test [14], in [15] and in test [12] was “inactive” in each case. In test [13], the outcome was inactive.

Take `CCNC(=O)[C@@H]1O[C@@H](n2cnc3c(N)ncnc32)[C@H](O)[C@H]1O`: the Potency result in test [3] and in test [2] was “inactive” in each case.

As to `CN1[C@@H]2CC[C@H]1CC(OC(=O)N1Cc3ccccc3NC1=O)C2` (some centres not stated), the Potency entry in test [5] was “inactive”.

`CCC[C@H]1CC[C@H]2[C@H](C)CCC[C@H]2N1`: the Potency result in test [6], in test [7], in test [8], in test [9], in [10] and in [11] was “inactive” throughout. The Potency result in [14], in [15] and in test [12] was “inactive” each time. Also, in [13], the outcome was inactive.

With `CCCCC1(C2CCCC2)Cc2cc(OCCCC(=O)O)c(Cl)c(Cl)c2C1=O` (configuration not stated), the Potency entry in [5] was “inactive”.

Regarding `NC(=NCc1ccc(Cl)cc1)SCCCc1cnc[nH]1`, the Potency in [5] was 1.58 µM (active).

For the compound `Cc1c(C(=O)c2ccc3ccccc3c2)c2cccc3c2n1[C@H](CN1CCOCC1)CO3`, in [3], the Potency entry was “inactive”. For the same compound, the Potency in [5] was 7.94 µM (active).

For `CC(=O)N[C@H]1CCN2CCC[C@H]12`, the Potency entry in test [6], in [7], in [8], in [9], in test [10] and in [11] was “inactive” in each case. Further, the Potency entry in [14], in test [15] and in test [12] was “inactive” throughout. For the same compound, in test [13], the call was inactive.

As to `CCOC(=O)c1ncn2c1CN(C)C(=O)c1cc(N=[N+]=[N-])ccc1-2`, the Potency entry in test [5] was “inactive”.

Regarding `N[C@H](C(=O)O)c1cc(=O)[nH]o1`, the activity change, negative = inhibition in [4] is 2.26%. The Potency entry in [5] and in test [1] was “inactive” in each case.

`C(=C/c1ccccc1)/CN1CCN(CCOC(c2ccccc2)c2ccccc2)CC1`: the Potency in test [3] is 20 µM (active); in test [1], 5010 nM (active).

With `CO[C@@H](/C=C/CC/C=C/C(=O)O)[C@@H](O)[C@H](C)[C@@H](O)/C(C)=C/[C@H](C)C(=O)CCCC1CC(=O)NC(=O)C1`, the Potency result in test [6], in test [7], in test [8], in [9], in test [10] and in test [14] was “inactive” in each case. The Potency entry in [15] and in [12] was “inactive” throughout. The outcome in [13] was inactive.

Consider `Oc1ccc2c3c1O[C@H]1c4oc5ccccc5c4C[C@]4(O)[C@H](C2)N(CC2CC2)CC[C@@]314`, for which the Potency result in [3] was “inactive”. The activity change, negative = inhibition in [4] is -24.9%. Also, in test [1], the Potency is 1260 nM (active).

Turning to `O=C1Nc2ccccc2C2(CCN(CCc3ccc(C(F)(F)F)cc3)CC2)O1`, the Potency result in test [5] was “inactive”.

For `O[C@@H](Cc1ccncc1)C(Cl)(Cl)Cl`, the Potency entry in test [2] was “inactive”.

Consider `NC[C@H](CC(=O)O)c1ccc(Cl)cc1`, for which the Potency in [1] was 794 nM (active).
